Bioassay records: PubChem, National Center for Advancing Translational Sciences (NCATS)
GLS inh: qHTS for Inhibitors of Glutaminase (GLS). 410,000 compounds, 0.21% hits. Potency, µM (top dose mostly 45.5 µM), for inactives: at the highest dose activity change, negative = inhibition, usual class: inhibitors. AID 624170, 2012. GLS enzymatic activity, qHTS titration
Target sequence (O94925 whole entry, looked up): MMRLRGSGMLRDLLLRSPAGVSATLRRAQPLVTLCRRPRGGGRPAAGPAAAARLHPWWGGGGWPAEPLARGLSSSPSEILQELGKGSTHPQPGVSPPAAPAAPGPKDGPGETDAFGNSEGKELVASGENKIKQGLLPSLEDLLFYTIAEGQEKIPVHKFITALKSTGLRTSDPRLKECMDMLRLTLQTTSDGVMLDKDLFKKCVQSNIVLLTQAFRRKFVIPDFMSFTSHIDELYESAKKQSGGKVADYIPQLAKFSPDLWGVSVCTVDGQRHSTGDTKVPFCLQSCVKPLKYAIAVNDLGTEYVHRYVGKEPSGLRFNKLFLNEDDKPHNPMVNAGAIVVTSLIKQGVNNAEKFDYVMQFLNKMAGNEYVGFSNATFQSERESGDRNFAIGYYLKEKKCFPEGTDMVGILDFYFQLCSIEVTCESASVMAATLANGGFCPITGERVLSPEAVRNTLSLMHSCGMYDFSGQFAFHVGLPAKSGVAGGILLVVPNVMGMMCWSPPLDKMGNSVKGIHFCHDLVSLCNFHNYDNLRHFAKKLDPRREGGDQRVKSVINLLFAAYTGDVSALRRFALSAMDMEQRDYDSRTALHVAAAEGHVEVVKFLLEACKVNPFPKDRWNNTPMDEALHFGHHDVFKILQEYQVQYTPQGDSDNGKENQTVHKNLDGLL
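hKGA; 45 mM KH2PO4 pH 8.2 + 0.02% Tween-20; cpd via pin tool; 1 mM Gln soln; GluOx/HRP/Amplex Red; RT 30 min; fluor. t0 & final.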
Sfp PPTase inh: qHTS Assay for Inhibitors of Bacillus subtilis Sfp phosphopantetheinyl transferase (PPTase). 310,000 compounds, 3.5% hits. Biochemical Sfp PPTase activity, qHTS. Potency, µM, for the others: largest response in the series, negative = inhibition, actives largely listed as inhibitors. 4'-phosphopantetheinyl transferase ffp (Bacillus subtilis), Q9F4F7;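 also: the enzyme is Sfp with the accession as filed and its product quenches rhodamine fluorescence; 0% = enzyme reaction without inhibitor and -100% = no enzyme wells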
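With Hepes-Na pH 7.6 buffer containing 10 mM MgCl2, Sfp (15 nM) modified BHQ-2-YbbR (12.5 uM) using rhodamine-CoA (5 uM). Two reads 30 minutes apart at 525/598 nm yielded each well's rate.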
TrxR1 inh: qHTS Assay for Inhibitors of Mammalian Selenoprotein Thioredoxin Reductase 1 (TrxR1): qHTS; AID 588453, 2011; Thioredoxin reductase 1, cytoplasmic (Rattus norvegicus), O89049; recombinant rTrxR1, NADPH fluorescence consumption, selenite substrate; 390,000 compounds, 1% hits; Potency, µM (highest dose often 114 µM), for the others: top-dose activity change, negative = inhibition, most hits filed as inhibitors; also: nearly all actives have a fitted effect of over 65% in size
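Rat TrxR1 (90 nM in the dispensed reagent) was pre-reduced with 400 uM NADPH for 5 min at room temperature, then incubated with compound for 15 min. After 400 uM selenite was added, NADPH fluorescence (Ex 340/Em 450 nm) was followed for 8 min.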
VDR inhibitor: Inhibitors of the vitamin D receptor (VDR): qHTS | Vitamin D3 receptor (Homo sapiens), P11473 | VDR-SRC2-3 peptide fluorescence polarization, 2 h | Potency, µM, without a hit: max response, negative = inhibition, usual class: inhibitors | 400,000 compounds, 0.93% hits | AID 504847, 2011
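After 23 nl compound addition and a short centrifugation, plates sat for 2 hours at ambient temperature; polarization of fluorescence then indicated loss of VDR binding to peptide SRC2-3.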
TrxR1 substrate: qHTS Assay for Substrates of Mammalian Selenoprotein Thioredoxin Reductase 1 (TrxR1): qHTS. Thioredoxin reductase 1, cytoplasmic (Rattus norvegicus), O89049. purified TrxR1 substrate turnover, NADPH consumption readout. Potency, µM (series often up to 114 µM), for inactives: at the top dose activity change, negative = substrate turnover. 390,000 compounds, 0.01% hits; also: nearly all actives have a fitted effect of over 50% in size
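Rat TrxR1, dispensed at 90 nM, was prereduced with 400 uM NADPH (final) for 5 min at ~22 deg C, then incubated with compound 15 min before 400 uM selenite. A first-read NADPH fluorescence drop versus no-compound background flagged substrates.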
GCN5L2 inh: qHTS Assay for Inhibitors of GCN5L2. Histone acetyltransferase KAT2A (Homo sapiens), Q92830. GCN5L2 HAT assay, ThioGlo1 CoA-SH fluorescence. Potency, µM (titrated, usually from 58.9 µM), inactives show at the top dose activity change, negative = inhibition, actives largely listed as inhibitors. 390,000 compounds, 0.21% hits. AID 504327, 2011
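GCN5L2 (20nM final) in 50mM HEPES, 0.1mM EDTA pH 7.5, 0.01% Tween-20 was preincubated 15 min at room temperature with compound, then given ThioGlo1 (50uM), H3(1-25) peptide (75uM) and acetyl-CoA (70uM); CoA-thiol fluorescence (Ex340/Em540) was read at 0 and 20 min.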
Starred values were filed as active, the others as inactive; i = inactive; ? = inconclusive; nt = not tested or not shown; [ ] = remark or other dose. This is a sample that favours compounds with a hit; in the whole collection about 3.8% have one here. Calls follow the shape of the dose curve; as a rule, active = well fitted curve in the direction sought with a large enough effect; inconclusive = small, poorly fitted or top-dose-only effect, or another doubt; inactive = no such curve, though single readings can be large; an effect the other way counts as inactive or inconclusive. Unless noted, % is scaled to controls: 0 for no effect and ±100 for the full control effect; potency is read from the fitted curve at half-maximal effect.

SMILES	GLS inh	Sfp PPTase inh	TrxR1 inh	VDR inhibitor	TrxR1 substrate	GCN5L2 inh
O=C(Nc1nc(-c2ccccn2)cs1)Nc1ccc(F)cc1F	-15%	11µM*	8%	?	-3%	-11%
Cc1ccc(C(=O)NCCCNC(=O)c2ccccc2F)cn1	0%	7%	4%	-3%	-1%	5%
COc1ccc(Cl)cc1-c1ccc(C(=O)O)o1	nt	112µM*	nt	112µM*	nt	-9%[88.6 µM]
COc1ccc(CN2C(=O)CCC2(C)c2nnnn2Cc2ccccc2)cc1OC (stereo not drawn)	3%	nt	nt	nt	nt	nt
Cc1ccccc1N1CN(Cc2ccco2)CNC1=S	-2%	7%	7%[57.1 µM]	5%	10%[57.1 µM]	-5%
Cc1ccc(S(=O)(=O)CC(=O)c2ccc([N+](=O)[O-])cc2)cc1	-13%	20%	?	-1%	0%	-11%
Brc1ccc(OCCOCCN2CCOCC2)cc1	3%	12%	26%	-1%	13%	-17%
COc1ccccc1CNc1ccnc(-c2ccc3c(c2)OCO3)n1	nt	50µM*	nt	?	nt	-24%
CC(C)CNC(=O)C1Nc2ccc(OC(F)(F)F)cc2C2C=CCC12 (stereo not drawn)	-5%	nt	?	?	-6%	nt
O=C1/C(=C\c2ccncc2)CCc2ccccc21	-8%	nt	-10%	79µM*	-3%	-4%
CCOc1ccccc1NC(=O)/C(C#N)=C/c1c(C)nn(-c2ccccc2)c1Cl	?	12%	-5%[57.1 µM]	?	5%[57.1 µM]	-9%
CCCCCCNCc1cccc(Br)c1	0%	5%	10%	-3%	10%	-6%
FC(F)(F)c1nnc(-c2ccccc2)nc1Sc1ccc(Cl)cc1	0%	?	?	71µM*	-6%	-2%
Cc1cc2nn(-c3cccc4ccccc34)nc2cc1N	-3%	-5%	15%[57.1 µM]	?	5%	-4%
O=C(CCCN1C(=O)/C(=C/c2ccco2)SC1=S)Nc1cccc(C(=O)O)c1	3%	25µM*	-12%	5%	-2%	-11%
C=CCNc1oc(-c2ccc(OC)cc2)nc1C#N	13%	2%	44%	5%	147%	-1%
NCCCCCc1nnc(SCC(=O)c2ccc(Cl)cc2)o1	25%	50µM*	-29%	-27%	-7%	-3%
CCCCCCCCc1ccc(-c2ccc(C(=O)O)cc2)cc1	nt	18%	60%[57.1 µM]	3%	54%[57.1 µM]	20µM*
CN(C(=O)c1ccccc1Br)C1CCS(=O)(=O)C1 (stereo not drawn)	-2%	nt	1%[57.1 µM]	-4%	1%[57.1 µM]	-1%
O=C(Nc1ccc[n+](CC(=O)c2cccc3ccccc23)c1)c1ccccc1	3%	56µM*	-29%	-10%	-13%	-3%
O=C(Cn1cnc2sc(-c3ccccc3)cc2c1=O)NCc1ccccc1	3%	3%	32%	0%	16%	-30%
Cc1ccc2cc(CCNC(=O)c3cc4ccccc4o3)c(=O)[nH]c2c1C	-7%	-28%	6%	-2%	4%	-3%
COc1ccc(-c2cc(C(F)(F)F)nc(N)n2)cc1	-1%	19%	12%	-8%	8%	1%
COc1ccc(N2C(=O)CC(NCc3ccc(F)cc3)C2=O)cc1 (stereo not drawn)	6%	11%	-8%	13%	-2%	-4%
Cc1cc(O)c2c(c1O)C(=O)C(O)=C(O)C2=O	nt	45µM*	nt	8.9µM*	nt	nt
SMILES	GLS inh	Sfp PPTase inh	TrxR1 inh	VDR inhibitor	TrxR1 substrate	GCN5L2 inh
COC(=O)N/N=C/c1ccc(OS(=O)(=O)c2ccc(C)cc2)c(OC)c1	-18%	16%	24%	-15%	7%	-13%
Cc1nn(-c2ccccc2)c2nc(N)c(C#N)c(-c3ccc(O)c(O)c3)c12	18%	?	11%	8%	2%	?
Cc1ccc(S(=O)(=O)Nc2nnc(CC(C)(C)C)s2)cc1	2%	79µM*	39%	-25%	4%	-1%
O=C(O)CN1C(=O)/C(=C\c2cc(Br)ccc2OCc2ccc([N+](=O)[O-])cc2)SC1=S	-3%	?	-22%	35µM*	2%	-22%
Cc1cccc(C2=NOC(=O)/C2=C\c2ccccc2F)c1	2%	nt	18%	-13%	-3%	0%
CC12CCC(C[N+](C)(C)C1)C2(C)C (stereo not drawn)	-1%	-6%	24%	-1%	8%	-15%
O=C(NCc1ccc(OC(F)(F)F)cc1)c1cc(-c2ccccc2)nn1CC1CC(c2cccnc2)=NO1 (stereo not drawn)	8%	nt	0%	13%	-6%	nt
COc1c(/C=C2\SC(=Nc3ccccc3Cl)NC2=O)cccc1[N+](=O)[O-]	6%	-19%	-1%	-17%	-6%	?
NC(=O)c1c(NC(=O)c2cc(-c3ccc(F)cc3)on2)sc2c1CCCC2	-7%	nt	-3%	56µM*	-3%	-13%
COc1ccc(/C=C/C(=O)Oc2ccc(C)c(C)c2)cc1OC	-3%	8.9µM*	21%[57.1 µM]	-10%	9%[57.1 µM]	-17%
CCOc1ccc(N2C(=O)CC(Sc3nnnn3-c3ccccc3)C2=O)cc1 (stereo not drawn)	-12%	16µM*	-9%[57.1 µM]	2%	-1%[57.1 µM]	-1%
COc1ccc(N2CC(C(=O)Nc3nnc(SCC(=O)c4ccccc4)s3)CC2=O)cc1 (stereo not drawn)	17%	28µM*	-18%	-14%	-7%	-3%
O=C(/C=C/c1cccs1)Nc1scc(-c2ccccc2)c1C(=O)O	-28%	32µM*	24%[57.1 µM]	-7%	10%[57.1 µM]	-20%
O=C(O)c1ccccc1C(=O)Nc1n[nH]c(=S)s1	?	10µM*	-17%[57.1 µM]	?	0%[57.1 µM]	18µM*
CCCCOC(=O)Nc1ccc(S(=O)(=O)Nc2nc(C)cc(C)n2)cc1	-8%	13%	22%	14%	-3%	-10%
CCc1c(C)c2cc(Cl)c(O)c(CN(C)C)c2oc1=O	4%	8%	?	-11%	i	28µM*
